ClpP mod – qHTS Assay for Activators of ClpP. purified B. subtilis ClpP, FRET peptide cleavage, 20 min. 340,000 compounds, 1.9% hits. Potency, µM (titrated, usually from 57.5 µM), inactives show top-dose activity change, negative = active. ATP-dependent Clp protease proteolytic subunit (Bacillus subtilis (strain 168)), P80244; active = well fitted falling curve with a large enough effect; inconclusive = small, poorly fitted or top-dose-only effect; inactive = no such curve, though single readings can be large or run the other way; note: potency is the fitted concentration of half-maximal effect; the source files actives as falling curves though it sought activators and does not explain the sign; nearly all actives have a fitted effect of over 65% in size
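Purified B. subtilis ClpP, 10 microg/mL final in Tris/HCl pH8 with KCl, BSA, glycerol and Tween-20, cleaved an Abz/nitrotyrosine-quenched decapeptide. Fluorescence (ex 320, em 430) was read at 0 and 20 min at room temperature. Delta was normalized to 5.8 microM ADEP and DMSO/no-enzyme controls.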
hERG WT inh – qHTS for Inhibitors of KCHN2 3.1: Wildtype qHTS | U2OS, BacMam KCNH2, thallium flux FluxOr; active compounds read low | activity change, % at 1.84 µM | 340,000 compounds, 0.37% hits | Voltage-gated inwardly rectifying potassium channel KCNH2 (Homo sapiens), Q12809 | AID 720551, 2013;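 active = maximum activity change below -70%; inconclusive = maximum activity change between -70% and -50%; inactive = maximum activity change above -50%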; note: % is set by controls: 0 for no effect and ±100 for the full control effect
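U2OS cells were transduced with wild-type KCNH2 virus (2.03 x 10^8 / mL) for 4 h at room temperature, then cultured overnight at 37 C. Thallium flux was read with FluxOr dye. Rate constants were normalized to DMSO controls.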
TRPV1 potentiator – HTS Assay for Compounds that Act as Potentiators of the Vanilloid Receptor 1; TRPV1-expressing cells, Fluo-8 calcium influx, capsaicin EC20 potentiation; potentiation, % at 8.33 µM; 320,000 compounds, 0.02% hits; in the data active = potentiation above about 80%; inconclusive = between about 30% and that limit; note: 0% is about no effect
Target sequence (Q8NER1 whole entry, looked up): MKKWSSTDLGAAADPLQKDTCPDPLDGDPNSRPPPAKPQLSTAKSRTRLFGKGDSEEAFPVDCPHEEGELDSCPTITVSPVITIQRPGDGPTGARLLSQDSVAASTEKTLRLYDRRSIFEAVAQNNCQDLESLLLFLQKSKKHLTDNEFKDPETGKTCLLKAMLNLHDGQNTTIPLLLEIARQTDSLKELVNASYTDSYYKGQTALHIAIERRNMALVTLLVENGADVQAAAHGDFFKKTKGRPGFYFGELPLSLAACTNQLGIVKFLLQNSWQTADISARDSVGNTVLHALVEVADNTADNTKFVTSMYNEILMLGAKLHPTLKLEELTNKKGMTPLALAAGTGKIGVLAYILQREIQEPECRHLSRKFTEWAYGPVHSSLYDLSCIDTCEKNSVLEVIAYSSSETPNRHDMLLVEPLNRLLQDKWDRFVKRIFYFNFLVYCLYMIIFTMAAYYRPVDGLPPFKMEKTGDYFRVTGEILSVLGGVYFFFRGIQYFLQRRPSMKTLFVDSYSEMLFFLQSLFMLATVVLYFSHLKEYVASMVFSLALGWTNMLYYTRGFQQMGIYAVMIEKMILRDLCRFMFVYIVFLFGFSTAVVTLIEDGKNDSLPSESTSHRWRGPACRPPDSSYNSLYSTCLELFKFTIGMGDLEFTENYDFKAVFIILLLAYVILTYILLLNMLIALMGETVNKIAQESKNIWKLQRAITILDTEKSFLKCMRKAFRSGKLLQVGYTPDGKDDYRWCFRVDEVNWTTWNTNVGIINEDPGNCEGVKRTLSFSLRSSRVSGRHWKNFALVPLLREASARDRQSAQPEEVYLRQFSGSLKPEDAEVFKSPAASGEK
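Cells expressing TRPV1 were dye-loaded with Fluo-8 and read kinetically: 10 s baseline, 3 min after compound (agonist portion), then 2 min after EC20 capsaicin (allosteric enhancer portion). Calcium-bound dye fluorescence at 480/520 nm.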
p53 reactivation – qHTS assay for re-activators of p53 using a Luc reporter | H1299 p53-A138V BP100-luciferase reporter, luminescence, 24 h | Potency, µM (doses to about 92.2 µM), without a hit: at the highest dose activity change, positive = activation, most hits filed as activators | 320,000 compounds, 0.063% hits | AID 504706, 2011; active = well fitted activation curve with a large enough effect; inconclusive = small, poorly fitted or top-dose-only effect; inactive = no such curve, though single readings can be large or run the other way; note: potency is the fitted concentration of half-maximal effect; % of control where 0% means no effect; nearly all actives have a fitted effect of over 45% in size
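H1299 (p53-null), stable ts p53-A138V + BP100-Luc; 1000 cells/well, Opti-MEM/10% FBS; cpd 4 pt, 1:5; 24 h, 37 deg C, 5% CO2; detection reagent 10 min RT; luminescence.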
TRPV1 agonist – HTS Assay for Compounds that Act as Agonists of the Vanilloid Receptor 1; 320,000 compounds, 0.19% hits; AID 540275, 2011; Transient receptor potential cation channel subfamily V member 1 (Homo sapiens), Q8NER1; activation, % at 8.33 µM; TRPV1-expressing cells, Fluo-8 calcium influx, agonist mode; in the data active = activation above about 80%; inconclusive = between about 30% and that limit; note: 0% is about no effect
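Fluo-8 calcium influx in TRPV1-expressing cells, kinetic read (ex 480/em 520 nm). Compound added and read 3 min for agonist activity, followed by capsaicin at EC20 final and 2 min further read for enhancement.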
KCNH2 3.1 block – qHTS for Inhibitors of KCHN2 3.1: Mutant qHTS; 340,000 compounds, 0.95% hits; U2OS KCNH2 3.1, thallium flux FluxOr; active compounds read low; activity change, % (tested at about 1.8 µM);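 active = maximum activity change below -70%; inconclusive = maximum activity change from -70% to -50%; inactive = maximum activity change above -50%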;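 note: thallium influx rate constant from kinetic fluorescence after stimulation buffer; % is set by controls: 0 for no effect and ±100 for the full control effect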
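Normalized rate constant (relative to positive and negative DMSO controls) derived from a 2 min kinetic fluorescence read after stimulation; U2OS cells expressing the 3.1 isoform via virus at 1.77 x 10^8 /mL.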
* hit, by the source's call; u = inconclusive; x = not tested or not shown. The list is not random: actives were taken first. Their share in the collection is about 2.6%.

SMILES | ClpP mod | hERG WT inh | TRPV1 potentiator | p53 reactivation | TRPV1 agonist | KCNH2 3.1 block
Cc1ccccc1NS(=O)(=O)c1ccc(OCC(=O)NCC2CCCO2)cc1 (configuration not stated) | 1% | -172* | -2 | 6% | 1 | -184*
O=C(c1ccc(Br)c(S(=O)(=O)N2CCCCC2)c1)N1CCCCC1 | 22µM* | -7 | -11 | 1% | 23 | -3
O=[N+]([O-])c1cc(C=NN2CCCCCC2)ccc1Cl | 28µM* | -11 | x | x | x | 3
CC1CCN(c2ccc(C=O)o2)CC1 | 1% | x | -4 | 4% | -4 | -196*
CC1=C(C(=O)Nc2ccccc2)C(c2cc(Br)ccc2F)n2ncc(C(=O)Nc3ccccc3)c2N1 (configuration not stated) | 4% | x | x | x | x | x
COc1ccc(OCc2ccc(-c3nc(C#N)c(N4CCC(C)CC4)o3)o2)cc1 | 25µM* | x | x | x | x | x
Cn1nnnc1SC(C(=O)Nc1ccc(F)cc1)c1ccccc1 (configuration not stated) | x | -1 | 4 | -2% | 0 | 15
COC(=O)C1=C(C)NC(=S)NC1c1ccc(OC(=O)c2ccco2)cc1 (configuration not stated) | x | -5 | 0 | 0% | 1 | -5
O=S(=O)(c1ccc(F)cc1)N1CCN(c2nc(-c3cccs3)nc3ccccc23)CC1 | 4% | x | x | x | x | x
Cc1cc(C)cc(NC(=O)c2cc(C)nc3ccccc23)c1 | 0% | -3 | 23 | x | -8 | 0
Cc1ccc(N2CCN(C(=O)N3CCCC3)CC2)cc1C | -6% | -5 | -22 | 3% | 94* | -1
Oc1[nH]c2ccccc2c1N=Nc1ccc(F)cc1 | -28% | -3 | 1 | u | 2 | 1
COc1cccc(-c2nc(SCC(=O)NCC3CCCO3)c(-c3ccc(Cl)cc3)[nH]2)c1 (configuration not stated) | 25µM* | x | x | x | x | x
COc1ccc(NC(=O)c2cc(C3CCCCN3S(=O)(=O)c3ccc(F)cc3F)on2)c(C)c1 (configuration not stated) | -1% | x | x | x | x | x
C=CCNC(=O)c1c2c(nc3ccccc13)-c1ccccc1CC2 | 32µM* | -5 | -8 | -11% | 12 | -7
CCN1CCN(CC(=O)Nc2ccc(C(C)=O)cc2)CC1 | x | 40 | 16 | -3% | -5 | 2
O=C1c2cccc3cccc(c23)C(=O)N1c1ccccn1 | 4% | x | 12 | -1% | 2 | -15
CCOc1ccccc1NC(=O)CC1Nc2ccccc2NC1=O (configuration not stated) | 25µM* | -13 | 17 | 14% | 0 | -2
O=C(/C=C/[C@H]1O[C@@H](n2ccc(=O)[nH]c2=O)[C@H](O)[C@@H]1O)N[C@@H](Cc1ccccc1)C(=O)O | -2% | x | x | x | x | x
Cc1ccc(C)c(NC(=O)Cn2c(=O)oc3cc(S(=O)(=O)NCc4ccccc4)ccc32)c1 | 1% | x | x | x | x | x
O=C(NCCN1CCN(Cc2ccc([N+](=O)[O-])cc2)CC1)C(=O)Nc1ccccc1 | 0% | u | 4 | 4% | -3 | -82*
Cc1ccc(C(=O)c2c3ccc(C(F)(F)F)cc3[n+]([O-])n2CCCC(N)=O)cc1 | 1% | 11 | 7 | 3% | u | -79*
O=C(CN1C(=O)CCC1=O)Nc1nc(-c2ccccn2)cs1 | -10% | 4 | -1 | -1% | 1 | -117*
CCNC(=O)c1ccc2nc(-c3ccccc3)c(-c3ccccc3)nc2c1 | 4% | x | x | x | x | x
O=C(OCC(=O)N1CCOCC1)c1cnc(Cl)c(Cl)c1 | 0% | 1 | 20 | 17% | 0 | 25
SMILES | ClpP mod | hERG WT inh | TRPV1 potentiator | p53 reactivation | TRPV1 agonist | KCNH2 3.1 block
CCCCN1C(=O)C(CC(=O)NCc2cccc3ccccc23)CC(C(=O)N(C)C)=C1C (configuration not stated) | -2% | 7 | x | x | x | -91*
Cc1nc(CNS(=O)(=O)c2cccc(F)c2)cs1 | 1% | -1 | -7 | -3% | 1 | 7
O=C(NCc1ccncc1)C1CCCN(S(=O)(=O)c2cc(Cl)ccc2Cl)C1 (configuration not stated) | x | 1 | -18 | -1% | 87* | -8
O=c1[nH]cnc2sc(-c3ccccc3)cc12 | 32µM* | -4 | 8 | 22% | 2 | -4
CCc1cc(C(=O)N/N=C/c2ccc(O)cc2)c2ccccc2n1 | x | -1 | 23 | -1% | -3 | -24
Clc1ncc(C#Cc2ccccc2)c2ncncc12 | 4% | x | x | x | x | x
N#Cc1nc(-c2ccccc2F)oc1NCCc1ccccc1 | 89% | 4 | -17 | 15% | u | 22
CCOc1ccc(N2C(=O)C3C(c4ccccc4)=NN(c4ccccc4)C3C2=O)cc1 (configuration not stated) | 11µM* | -16 | 11 | -8% | 1 | 1
COc1ccccc1C1CCN(Cc2ccc3ccccc3c2)CC1 | -16% | -209* | -9 | -2% | 2 | -188*
Cc1cccc(N2CCN(C(=O)N3CCOCC3)CC2)c1C | x | -4 | -7 | 1% | 9 | -8
O=C(O)c1cccc(N2CCCC2)c1 | 28µM* | -6 | -4 | 25% | 0 | 16
CCOc1ccc(C2=C(C(=O)CC)Sc3nncn3N2C(=O)CC)cc1 | 1% | x | x | x | x | x
O=C(NCCc1ccc(O)c(O)c1)C1COc2ccccc2O1 (configuration not stated) | -1% | -7 | -32 | 7% | 89* | 1
COc1cc(NC(=O)CCC(=O)Nc2ccc3nc(N4CCOCC4)cc(C)c3c2)cc(OC)c1OC | 25µM* | -15 | -7 | 13% | 0 | 5
COc1cc2c(NC3CCN(C)CC3)nc(N3CCCN(C)CC3)nc2cc1OCCN(C)C | 4% | x | x | x | x | x
CCNC(=O)/C(C#N)=C/c1c(N2CCN(c3ccc(OC)cc3)CC2)nc2c(C)cccn2c1=O | x | 30 | 5 | -7% | 2 | -6
CCCn1nc(C(=O)N(C)CC(=O)Nc2ccc(OCC)c(OCC)c2)c2ccccc2c1=O | 25µM* | -4 | -4 | -9% | 0 | 2
CC1(C(=O)NS(=O)(=O)C2CC2)CCCN(C(=O)c2cccnc2Oc2ccccc2)C1 (configuration not stated) | -1% | x | x | x | x | x
CCOC(=O)c1c(C)[nH]c(C)c1S(=O)(=O)N(C)CC(=O)Nc1cc(Cl)ccc1C | 0% | x | x | x | x | x
CCOc1cc(CNC2CCCC2)ccc1OCc1ccccc1Cl | 2% | 3 | 7 | 0% | 2 | -5
O=C(O)CCC1(CCC(=O)O)CCCC(CCC(=O)O)(CCC(=O)O)C1=O | x | 7 | x | x | x | 7

Source: PubChem
